ST2 inh: blocks human ST2 binding to IL-33; AlphaLISA ST2-Fc/biotin-IL-33 interaction, 1 h; inhibition, % for hits at 17 µM; 78,000 compounds, 2.3% hits; AID 1259354; in the data active = inhibition above about 30%
Active calls of the source: *. This is one part of a sample in which hits are shown more often than they occur.

Screening N#C/C(=C\c1cccc([N+](=O)[O-])c1)c1nc(-c2ccc3c(c2)OCO3)cs1 returned ST2 inh inactive.
COc1ccc(-c2nc(N3CCCCC3)nc3n[nH]c(N)c23)cc1 was read as ST2 inh inactive.
Screening Cc1ccc(C)c(S(=O)(=O)N=C2C=C(Br)C(=O)c3ccccc32)c1 returned ST2 inh 34%*.
Cc1ccc(C(=O)Nc2ncc(S(=O)(=O)c3ccc([N+](=O)[O-])cc3)s2)cc1C was read as ST2 inh inactive.
For O=C(NCCCN1CCCC1)c1cccn1-c1nnc(N2CCCCC2)s1 the results were ST2 inh inactive.
COc1ccccc1/C=C/C1=NC(=C\c2c(F)cccc2Cl)/C(=O)O1 was read as ST2 inh inactive.
Screening CCC(=O)Nc1ccc(NC(=O)Cc2ccccc2OC)cc1Cl returned ST2 inh inactive.
For CC(C)c1cc(NC(=O)c2cccc(CN(C)CCO)c2)n(C)n1 the results were ST2 inh inactive.
Screening CNC(=O)c1ccc(-c2cc(NCCN(C)C)nc3[nH]ccc23)o1 returned ST2 inh inactive.
C=CCN1Cc2ccc(C(=O)O)cc2C1 was read as ST2 inh inactive.
Screening CN(C)c1ccc(/C=C2\c3cc([N+](=O)[O-])ccc3-c3c2cc([N+](=O)[O-])cc3[N+](=O)[O-])cc1 returned ST2 inh inactive.
CC(=O)N(CN1C(=O)c2ccccc2C1=O)c1ccc(F)cc1 was read as ST2 inh inactive.
`O=C1C(Nc2ccccc2)=CC(c2ccccc2[N+](=O)[O-])N1c1ccccc1` (stereo not given) gave ST2 inh 30%*.
CCN(CCCNS(=O)(=O)c1ccc2c(c1)CCN2C(=O)C1CC1)c1ccccc1 was read as ST2 inh inactive.
Screening CCc1nc(CN2CCOc3c(O)cc(-c4cccc(Cl)c4)cc3C2)no1 returned ST2 inh inactive.
`N=C1S/C(=C/c2ccc(-c3ccccc3C(=O)O)o2)C(=O)N1c1nccs1` gave ST2 inh inactive.
For O=C1C(Br)=C(Br)C(=O)c2ccccc21 the results were ST2 inh inactive.
Screening O=C(CN1CCCCCC1)N1CCCc2c1c(=O)oc1ccc(OCc3ccccc3)cc21 returned ST2 inh 30%*.
`C=CCN1C(=O)/C(=C/c2ccccc2)SC1=Nc1cccc([N+](=O)[O-])c1` gave ST2 inh 47%*.
O=C(NCc1cccs1)c1cc(=O)[nH]c2ccc(S(=O)(=O)N3CCCCCC3)cc12 was read as ST2 inh inactive.
Screening CCCCOC(=O)C1=C(C)NC2=C(C(=O)CCC2)C1c1cccc2ccccc12 (stereo not given) returned ST2 inh inactive.
`COc1ccc(N=C2NC(=O)C(CO)(CO)S2)cc1` gave ST2 inh inactive.
`CCOC(=O)C1CCN(C(=O)C2c3ccccc3Oc3ccccc32)CC1` gave ST2 inh inactive.
Screening Cc1ccccc1C(=O)Nc1ccc([N+](=O)[O-])cc1 returned ST2 inh inactive.
For COC(=O)c1c[nH]n2c(=O)c(Cc3ccccc3C)c(C)nc12 the results were ST2 inh 53%*.
CCCCOC(=O)C1=C(C)Nc2nnnn2C1c1cccc(Br)c1 (stereo not given) was read as ST2 inh inactive.
Screening CC(=O)NC1CCN(c2cc(C)nc(-c3ccccc3)n2)C1 (stereo not given) returned ST2 inh inactive.
For Cc1csc(SCC(=O)N2CCCC(c3nc(SCC4CCCO4)ncc3C)C2)n1 (stereo not given) the results were ST2 inh inactive.
For CC(=O)N1CCCN(Cc2cnc(S(=O)(=O)CC3CC3)n2CC2CCCCC2)CC1 the results were ST2 inh inactive.
Screening Cc1c(Cl)cccc1N=Cc1nc(-c2ccc(Cl)cc2)oc1O returned ST2 inh 33%*.
Screening O=C(/C=C/c1ccc([N+](=O)[O-])cc1)Nc1ccc(Cl)cn1 returned ST2 inh inactive.
O=C(Cc1c(C(=O)O)[nH]c2ccc(Cl)cc12)NCC1(c2ccccc2)CCCC1 was read as ST2 inh inactive.
`CCCN1C(=O)/C(=C2\SC(N)=NC2=O)c2cc(Br)ccc21` gave ST2 inh 33%*.
Cc1cc(OCC(=O)NCc2ccccn2)ccc1Cl was read as ST2 inh inactive.
For C=CCOc1ccc(C=Nc2ccc(C)cc2C)c(O)c1 the results were ST2 inh 38%*.
Screening CC1CCN(Cc2cc(Cn3ccnc3)c3cccnc3c2O)CC1 returned ST2 inh 51%*.
O=C1c2ccccc2C(=O)N1CCc1ccccc1 was read as ST2 inh inactive.
COc1cc(C=O)ccc1OCCCOc1ccccc1C(=O)O was read as ST2 inh inactive.
COc1ccccc1N/C=C(\C#N)c1nc(-c2ccc3c(c2)OCO3)cs1 was read as ST2 inh 41%*.
